NOMO-1 viab = STK33 inhibitor candidate reducing NOMO-1 cell viability; NOMO-1 AML viability, CellTiter-Glo luminescence, 72 h; inhibition, % (test concentration not listed); hit rate 7.5% among 37,000; in the data active = inhibition above about 80%; inconclusive = no clear call, values can overlap the other calls
PD-1 reverse act = activators reversing PD-1 mediated T-cell inhibition; activation, % (concentration not given with the values); primary human CD4 T cells, PD-L1 beads, CellTiter-Glo 96 h; AID 2316; 29,000 tested, under 10 active; call rule not given here;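 also: 0% = median vehicle wells and 100% = positive control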
ROS inducer = cancer cell ROS induction; hit rate 2% among 46,000; ROS induction (% of piperlongumine), % at 10 µM; AID 624156; U2OS ROS induction, H2DCF-DA fluorescence; in the data active = ROS induction above about 79%, passing the limit was not always enough; inconclusive = no clear call, values can overlap the other calls;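 also: 0% = DMSO vehicle median and 100% = reference compound median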
YB-1 expr inh = YB-1 expression inhibition. delta delta Cp (YB-1 minus CDIP) (concentration not given with the values). hit rate 0.37% among 30,000. AID 434959. U2OS, qRT-PCR YB-1 vs CDIP delta delta Cp, 16 h; active compounds read high; zero = DMSO, each unit about twofold;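 active = delta delta Cp rounded down to an integer at or above 3, about 3 SD of DMSO wells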;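 also: higher means less YB-1 transcript or more CDIP transcript relative to DMSO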
Active calls of the source: *; u = inconclusive; x = not tested or not shown. Many of the other results were omitted from the sample, so hits are more common in it than they were.

SMILES | NOMO-1 viab | PD-1 reverse act | ROS inducer | YB-1 expr inh
O=c1cc(O)c2sc3nc(-c4cccnc4)c4c(c3c2[nH]1)CCCC4 | 106.0* | -0.3 | 0.1 | -0.392
O=C(CSc1nnc(Nc2ccccc2)n1-c1ccccc1)Nc1ccccc1Cl | -5.2 | -2.2 | -3.4 | x
C[C@@H]1CN([C@@H](C)CO)C(=O)CCCn2nncc2CO[C@@H]1CN(C)Cc1ccc(-c2ccccc2)cc1 | x | x | 90.9* | -0.145
CCn1c(SCC(=O)Nc2cccc(OC)c2)nc2scc(-c3ccccc3)c2c1=O | 22.4 | x | x | x
N#Cc1c(N)nc(Sc2ccc(Cl)cc2)c(C#N)c1-c1ccccc1 | 101.5* | 0.0 | 33.2 | 0.326
Cc1ccc(S(=O)(=O)Nc2ccc3c(c2)C(=O)N([C@@H](C)CO)C[C@@H](C)[C@@H](CN(C)Cc2ccc(Cl)c(Cl)c2)O3)cc1 | 117.4* | -1.6 | 12.4 | 0.466
Cc1ccc(NC(=O)CSc2nc(-c3cccs3)cc(C(F)(F)F)n2)c([N+](=O)[O-])c1 | 107.0* | -0.3 | 3.7 | x
C[C@@H]1CN([C@@H](C)CO)C(=O)c2cc(NC(=O)Nc3ccc(C(F)(F)F)cc3)ccc2O[C@@H]1CN(C)Cc1ccc(Cl)c(Cl)c1 | 107.6* | 0.7 | -5.9 | 0.441
O=C(O)c1cccc(CSc2nnc(-c3ccncc3)o2)c1 | 28.7 | x | x | x
C[C@@H]1CN([C@H](C)CO)C(=O)Cc2cc(NC(=O)Nc3ccc(C(F)(F)F)cc3)ccc2O[C@@H]1CN(C)S(=O)(=O)c1cccs1 | 74.0 | 0.1 | 14.1 | 0.127
C[C@@H]1CN([C@H](C)CO)C(=O)c2cc(NC(=O)Nc3ccc(F)cc3)ccc2O[C@@H]1CN(C)Cc1ccc(C(F)(F)F)cc1 | u | -2.1 | 16.7 | 0.327
CN(/N=C/c1ccccc1)C1=NS(=O)(=O)c2ccccc21 | 44.6 | 0.6 | 96.1* | 0.0729
C[C@H]1CN([C@@H](C)CO)C(=O)Cc2cc(NC(=O)Nc3ccc(C(F)(F)F)cc3)ccc2O[C@H]1CN(C)S(C)(=O)=O | 89.7* | x | 1.7 | -0.444
Cc1scc(C(=O)Nc2cccc(Cn3cccn3)c2)c1-c1ccccc1 | 34.9 | -1.5 | -7.3 | x
Cc1ccc(-c2ccn(-c3ccc(C)c(Cl)c3)c(=S)n2)cc1 | x | x | 22.8 | x
COc1cccc(CN(C)C[C@H]2OCc3cnnn3CCCC(=O)N([C@@H](C)CO)C[C@H]2C)c1 | x | x | 124.6* | 0.619
COC(=O)C1CCCN1S(=O)(=O)c1ccccc1 (configuration not stated) | 92.6* | -0.1 | 8.6 | -0.15
C=CCN1C(=O)C(O)(CC(=O)c2ccc(C)o2)c2ccccc21 (configuration not stated) | 27.2 | x | x | x
C[C@@H]1CN([C@@H](C)CO)C(=O)c2cc(NC(=O)Nc3ccc(C(F)(F)F)cc3)ccc2O[C@@H]1CN(C)Cc1ccc(C(F)(F)F)cc1 | 118.0* | -7.2 | 9.8 | -0.316
O=C(COc1ccc(C(=O)Nc2ccccc2Cl)cc1)Nc1cccc(C(F)(F)F)c1 | 26.8 | 0.7 | 17.3 | x
C[C@H](CO)N1C[C@H](C)[C@H](CN(C)S(=O)(=O)c2cn(C)cn2)Oc2ncc(C#Cc3ccccc3)cc2C1=O | x | x | 119.6* | 0.0851
COc1ccc(S(=O)(=O)N(CCO)c2ccccc2CN(C)C/C=C/c2ccc(Cl)cc2)cc1 | 83.3* | -11.9 | u | -1.75
COC(=O)c1ccc2c(c1)N(CC#N)C(=O)CS2 | x | x | 0.6 | x
COc1cc2c(c(OC)c1OC)-c1ccc(OC)c(=O)cc1[C@@H](NC(C)=O)CC2 | 117.6* | x | 13.8 | 0.221
CCCc1c(C(=O)O)c(O)cc2c1C(=O)c1c(O)cccc1C2=O | 57.4 | 1.6 | -1.3 | 0.00461

High-throughput results as filed in PubChem BioAssay.
